Bioassay records (PubChem)
Hits are enriched below; roughly 3.7% of the tested compounds scored in any of these assays.
Nrf2 activator: qHTS of Nrf2 Activators; AREc32 ARE-luciferase reporter (MCF7-derived line), luminescence, 24 h; Potency, µM (top dose mostly 46.1 µM), inactives show at the top dose activation, hits mostly activators; actives 0.31% (n = 410,000); AID 624171, 2012; note: potency is the fitted concentration of half-maximal effect; % of control where 0% means no effect; nearly all actives have a fitted effect of over 65% in size
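Nrf2 activation is followed as ARE-luciferase induction in the AREc32 line after one day of compound treatment; luminescence is read with Steady-Glo.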
A549 tox: Nrf2 qHTS screen for inhibitors: counterscreen for cytotoxicity; A549 ARE-Fluc cells, CellTiter-Fluor viability, 18-24 h; Potency, µM (highest dose often 46 µM), for inactives: at the top dose activity change, negative = cytotoxicity, hits mostly inhibitors; actives 0.16% (n = 390,000); AID 504648, 2011; note: potency is the fitted concentration of half-maximal effect; % is set by controls: 0 for no effect and ±100 for the full control effect
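A549 ARE_Fluc cells in 5% FBS OPTI-MEM were exposed to compounds in concentration-response for 18-24 h at 37 deg C. Viability was read by CellTiter-Fluor fluorescence (Ex 405/Em 525) after 30 min, before the luciferase read.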
p53 reactivator: qHTS assay for re-activators of p53 using a Luc reporter; H1299 p53-A138V BP100-luciferase reporter, luminescence, 24 h; Potency, µM (titrated, usually from 92.2 µM), for inactives: top-dose activity change, positive = activation, most hits filed as activators; actives 0.063% (n = 320,000); AID 504706, 2011; note: potency is the fitted concentration of half-maximal effect; % of control where 0% means no effect; nearly all actives have a fitted effect of over 45% in size
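p53-null H1299 cells stably carrying temperature-sensitive p53-A138V and a BP100-luciferase reporter were pinned with compounds (4-point, 1:5 series) and held 24 hrs at 37 deg C. Luminescence was read 10 min after detection reagent.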
ClpP mod: qHTS Assay for Activators of ClpP | Potency, µM (series often up to 57.5 µM), without a hit: at the top dose activity change, negative = active | actives 1.9% (n = 340,000) | purified B. subtilis ClpP, FRET peptide cleavage, 20 min | ATP-dependent Clp protease proteolytic subunit (Bacillus subtilis (strain 168)), P80244 | AID 651965, 2013; active = well fitted falling curve with a large enough effect; inconclusive = small, poorly fitted or top-dose-only effect; inactive = no such curve, though single readings can be large or run the other way; note: potency is the fitted concentration of half-maximal effect; the source files actives as falling curves though it sought activators and does not explain the sign; nearly all actives have a fitted effect of over 65% in size
Target sequence (P80244 whole entry, looked up): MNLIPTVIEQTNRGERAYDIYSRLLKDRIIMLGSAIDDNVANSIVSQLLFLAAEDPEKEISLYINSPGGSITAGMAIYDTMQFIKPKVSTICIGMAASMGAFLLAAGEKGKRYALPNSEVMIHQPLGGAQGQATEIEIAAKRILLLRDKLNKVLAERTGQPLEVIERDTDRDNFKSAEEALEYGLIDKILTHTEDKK
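FRET quenching reversal measured ClpP activation: 10 microg/mL B. subtilis ClpP at pH 8 with the FRET-FV decapeptide, read at 430 nm after 320 nm excitation. The 20-min minus 0-min signal was scaled between DMSO/no-enzyme wells and ADEP (5.8 microM final).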
Nrf2 inh: Nrf2 qHTS screen for inhibitors. A549 ARE-Fluc reporter, luciferase luminescence, 18-24 h. Potency, µM (titrated, usually from 46 µM), for the others: at the highest dose activity change, negative = inhibition, hits mostly inhibitors. actives 2.1% (n = 360,000). AID 504444, 2011; note: potency is the fitted concentration of half-maximal effect; % is set by controls: 0 for no effect and ±100 for the full control effect; nearly all actives have a fitted effect of over 60% in size
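In this cell-based qHTS, ARE-driven firefly luciferase in A549 cells reports Nrf2 activity; the luminescent signal after BugLite lysis is the measured value, with a prior CellTiter-Fluor read for cell health.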
miR-21 reporter: qHTS Assay for Modulators of miRNAs and/orActivators of miR-21. Potency, µM (titrated, usually from 38.3 µM), without a hit: at the highest dose activity change, positive = activation, most hits filed as activators. AID 2288, 2010. 340,000 tested, under 10 active. HeLa miR-21 FLuc reporter, luciferase, 48 h;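 note: % of control where 0% means no effect; miR-21 action dims this reporter so a rising signal means less miR-21 action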
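HeLa miR-21-FLuc reporter line, endogenous miR-21; 2000 cells/well in DMEM/10% FBS; compound titration up to ~40uM final, 48 h, 37 degree Celsius; luciferase detection reagent, 15 min lysis, CCD luminescence.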
Starred values were filed as active, the others as inactive; ? = inconclusive; · = no result shown; ! = repeats disagree; [ ] = dose if it differs, or a comment. Unless noted, calls come from the whole dose curve; as a rule, active = well fitted curve in the direction sought with a large enough effect; inconclusive = small, poorly fitted or top-dose-only effect, or another doubt; inactive = no such curve, though single readings can be large; an effect the other way counts as inactive or inconclusive.

SMILES	Nrf2 activator	A549 tox	p53 reactivator	ClpP mod	Nrf2 inh	miR-21 reporter
CCCCn1c(N)c(N(CCOC)C(=O)C2CC(=O)N(c3cccc(SC)c3)C2)c(=O)[nH]c1=O (stereo not given)	-1%	-8%	-2%	1%	5%	·
Cc1ccccc1CCNC(=O)c1ccc2c(c1)c(C)c(C)n2Cc1ccccc1	0%	15%	·	32µM*	15%	-8%
O=C(c1ccc(F)cc1)N1CCOCC1	0%	-2%	-1%	0%	-10%	-1%
COc1ccccc1-c1c(C)nn2c(N3CCN(Cc4ccccc4)CC3)cc(C)nc12	2%	-6%	?	?	23µM*	-1%
C[n+]1ccc(/C=C/c2cccs2)cc1	2%	8.2µM*	2%	-1%	2.3µM*	-3%
O=C(NCCCN1CCOCC1)c1cccc(S(=O)(=O)N2CCN(c3ccccc3)CC2)c1	3%	3%	-1%	1%	7%	·
O=S(=O)(c1ccccc1)c1nnn2c1nc(N1CCN(c3ccccc3)CC1)c1cc(Cl)ccc12	0%	6%	·	-16%	-11%	0%
Cc1ccc(OCCC(=O)OCC(=O)NNC(=O)c2ccccc2)cc1	0%	5%	-3%	25µM*	?	·
CCCCCCc1c(O)c2ccccc2[nH]c1=O	0%	-8%	3%	25µM*	2%	-13%
COc1ccc(CNC(=O)c2sc3nc4c(c(C(F)(F)F)c3c2N)CCC4)cc1OC	-1%	0%	-8%	0%	23µM*	-10%
CN(C)c1ccc(C=Nc2ccccc2C(N)=O)cc1	-2%	-9%	16%	25µM*	11%	8%
O=C(Cn1ncc(Cl)c(Cl)c1=O)N1CCOCC1	11µM*	?	-11%	·	87%	?
Cc1cc(-c2csc(NC(=O)c3ccc(S(=O)(=O)N(C)C)cc3)n2)c(C)n1-c1ccccc1	0%	2%	10%	1%	?	-4%
Cc1ccc(S(=O)(=O)NCCc2nnc3ccc(SCc4cccc(F)c4)nn23)cc1	6%	-8%	·	1%	5%	0%
O=C(CNC(=O)c1ccc(Br)o1)NNC(=O)c1ccc(Cl)cc1	-1%	7%	-1%	22µM*	-5%	·
COc1ccccc1-c1ccc(/C=C2/C=C(C)OC2=O)o1	14%	6%	-2%	32µM*	?	-9%
Cc1c(NC(=O)c2ccc(Br)o2)cccc1-c1nc2ccccc2o1	-1%	0%	·	-3%	?	7%
FC(F)(F)c1cc(-c2ccco2)nc(NCCc2ccccc2)n1	28%	?	0%	32µM*	?	-28%
Cc1cccc(S(=O)(=O)c2cn(C)c3cc(N4CCN(c5ccc(F)cc5)CC4)c(F)cc3c2=O)c1	0%	-11%	·	2%	-13%	1%
CCC(C)C(NC(=O)OC(C)(C)C)C(=O)NC1COC2CC(n3cc(F)c(=O)[nH]c3=O)OC12 (stereo not given)	·	-1%	·	·	10%	·
CCOc1cccc(C2C=C(c3ccc4c(c3)OCO4)NC(c3ccc(Cl)cc3)N2)c1O (stereo not given)	·	0%	·	3%	-10%	·
CCS(=O)(=O)c1cccc(C(=O)N2CCN(c3nc4c(C)ccc(Cl)c4s3)CC2)c1	-1%	-18%	·	-6%	12µM*	?
CCOc1ccc(NC(=O)CSc2nccn2C)cc1	0%	-14%	45µM*	2%	-3%	-52%
O=C(COC(=O)C1(c2ccccc2F)CCCC1)NCc1cccs1	0%	-11%	-1%	·	21µM*	-4%
Cc1cccc(C)c1OCCn1c(C2CC(=O)N(c3cccc(Cl)c3)C2)nc2ccccc21 (stereo not given)	-1%	?	·	-9%	21µM*	?
SMILES	Nrf2 activator	A549 tox	p53 reactivator	ClpP mod	Nrf2 inh	miR-21 reporter
Nn1c(C2CCC2)nc2ccccc2c1=O	-1%	3%	·	·	-1%	-1%
O=C(CNC(=O)c1ccc2ccccc2c1)OC(C(=O)Nc1cc(C(F)(F)F)ccc1Cl)c1ccccc1 (stereo not given)	·	10%	·	·	3%	·
Cc1cc(OCC(=O)N(Cc2ccco2)C2CCS(=O)(=O)C2)cc(C)c1Cl (stereo not given)	0%	3%	-3%	28µM*	-4%	0%
Nc1ccc2c(c1)-c1ccccc1S(=O)(=O)N2	-1%	0%	0%	0%	5%	-8%
Cc1ccc(C)c(Nc2nnc(-c3ccc(C)c(S(=O)(=O)NCC4CCCO4)c3)c3ccccc23)c1 (stereo not given)	5%	-12%	·	-18%	23µM*	?
O=C(Nc1ccc(-c2nc3ccccc3[nH]2)cc1)c1ccc(N2C(=O)CCC2=O)cc1	0%	1%	5%	22µM*	-19%	-4%
CC(=O)Oc1ccc(NC(=O)C2CCCCC2)c(C(=O)O)c1	0%	5%	-16%	28µM*	18%	-5%
CN(CCc1ccccc1)C(=O)c1cccc(NC(=O)Cc2cccc(NC(=O)C3CCCN(C(=O)C4CCCCC4)C3)c2)c1 (stereo not given)	6%	-9%	·	0%	?	·
Cc1ccc(C)c(NC(=O)CN(C)C(=O)c2cccc(S(=O)(=O)N3CCN(Cc4ccccc4)CC3)c2)c1	2%	-9%	-2%	-5%	12µM*	18%
CCN(CC)C(=O)CSc1nc2ncc(Br)cc2[nH]1	0%	12%	-3%	-3%	·	-11%
O=[N+]([O-])c1ccc(Cl)c(C[n+]2cccc3ccccc32)c1	-2%	-15%	-14%	-6%	12µM*	12%
C=C1C(=O)[C@@]23[C@H](O)C[C@@H]4C(C)(C)CC[C@H](O)[C@@]4(C)[C@@H]2CC[C@@H]1[C@H]3O	-3%	?	-14%	1%	18µM*	29%
Cc1nc(-c2ccc(Cl)cc2)sc1C1(C)CC(c2ccccc2Br)=NO1 (stereo not given)	0%	-2%	·	25µM*	15%	·
O=C(NCCOc1ccccc1F)c1cccc(S(=O)(=O)N2CCN(c3ccccc3)CC2)c1	2%	-7%	1%	-4%	4.6µM*	·
CC(C(=O)N1CCN(Cc2ccccc2)CC1)n1ncn2cccc2c1=O (stereo not given)	1%	-7%	·	2%	-21%	0%
CCCCn1c(=O)c(Cc2ccccc2)c(O)c2ccccc21	-2%	0%	0%	14µM*	-3%	-10%
CCOC(=O)C1=NNC(C(=O)c2ccccc2)C1c1ccc(Cl)cc1 (stereo not given)	4%	-8%	3%	·	?	-2%
